The record followed here is publication PMC7826789 (International Journal of Molecular Sciences, 2021).

What all share (conditions): Compound Concentration (nM):1000
For assay [1], the system named is PRKG1.
In assay [2] the test system is PRKG2.
For assay [3], the system named is T1, PRKR.
T1 construct: gene EIF2AK2

Assay [4] deals with PRKX.
Assay [5] deals with T2, PRP4.
T2 construct: gene PRPF4B

The test system of assay [6] is T3, PYK2.
T3 construct: gene PTK2B

Assay [7] concerns T4, QSK.
T4 construct: gene KIAA0999

Assay [8] has as its system RAF1.
The test system of assay [9] is RET(M918T).
The subject of assay [10] is RET(V804L).
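Also: KINOMEscan scanMAX binding as percent activity remaining versus control; lower means stronger binding.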

For `NS(=O)(=O)c1ccc(N/N=C2\C(=O)Nc3ccc(C(=O)NCCc4c[nH]cn4)cc32)cc1` [GW300660X], the “Percent Control” value in assay [1] is 62%; in assay [2], 49%; in assay [3], 87%; in assay [4], 100%; in assay [5] it was 100%; in assay [6], 100%. For the same molecule, the “Percent Control” value stood at 89% in assay [7], 100% in [8], 100% in [9] and 100% in assay [10].

Regarding `Cl.c1ccc(Cc2nc3ccc(Nc4ncnc5ccccc45)cc3[nH]2)cc1` [GR269666A], the “Percent Control” value is 100% in assay [1]; 100% in assay [2]; 84% in [3]; 100% in assay [4]; 100% in assay [5]; 100% in [6]. In addition, the “Percent Control” value in assay [7], in [8], in assay [9] and in [10] was 100% throughout.

For the molecule `COc1cc2ncnc(Nc3ccc4c(cnn4Cc4ccccc4)c3)c2cc1OC.Cl` [GW282449A], the “Percent Control” value in assay [1] is 93%; in assay [2] it was 100%; in assay [3], 89%; in assay [4], 100%; in assay [5], 100%; in assay [6], 100%. Moreover, the “Percent Control” value in assay [7] is 100%; in assay [8] it was 100%; in [9] it was 90%; in assay [10] it was 100%.

As for `C/C(Nc1ccc(S(N)(=O)=O)cc1)=C1/C(=O)Nc2ccccc21` [GW335962X], the “Percent Control” value in assay [1] was 90%; in [2] it was 94%; in [3], 63%; in assay [4] it was 87%; in [5] it was 100%; in assay [6] it was 99%. The “Percent Control” value stood at 97% in assay [7], 83% in assay [8], 92% in [9] and 98% in assay [10].

Regarding `CN1CCN(C(=O)c2ccc(NC(=O)Nc3ccc(N(C)c4ccnc(Nc5ccc(CS(C)(=O)=O)cc5)n4)cc3)cc2)CC1.Cl` [GW830263A], the “Percent Control” value in assay [1] is 100%; in assay [2], 100%; in assay [3] it was 100%; in assay [4], 100%; in assay [5], 88%; in assay [6] it was 20%. For the same molecule, the “Percent Control” value in assay [7] was 86%; in [8], 90%; in assay [9], 0.2%; in [10], 5.5%.

With `COc1cccc(-c2c[nH]c3c(N/N=C/c4ccncc4)ncnc23)c1` [GW814408X], the “Percent Control” value in [1] was 100%; in assay [2] it was 97%; in assay [3], 94%; in assay [4], 100%; in assay [5], 100%; in [6], 100%. For the same molecule, the “Percent Control” value in [7] stood at 28%; in assay [8], 74%; in assay [9], 79%; in assay [10], 95%.

`C[C@@H](Oc1cc(-n2cnc3ccc(OC4CCN(C)CC4)cc32)sc1C(N)=O)c1ccccc1Cl` [GSK579289A]: the “Percent Control” value is 100% in assay [1]; 65% in [2]; 80% in assay [3]; 74% in assay [4]; 100% in assay [5]; 86% in assay [6]. The “Percent Control” value is on record as 85% in [7], 100% in [8], 99% in assay [9] and 100% in assay [10].

As for `COc1ccc(COc2ccc(Cc3cnc(N)nc3N)cc2OC)cc1` [GW632580X], the “Percent Control” value is 100% in assay [1]; 86% in assay [2]; 100% in [3]; 100% in [4]; 88% in assay [5]; 84% in assay [6]. Also, the “Percent Control” value in [7] is reported as 100%; in [8] it was 100%; in assay [9] it was 93%; in [10], 88%.

Regarding `COc1ccccc1-c1cc(/C=C2\C(=O)Nc3ncc(Br)cc32)cc(Br)c1O` [GW442130X], the “Percent Control” value in assay [1] is 100%; in [2], 100%; in [3] it was 90%; in assay [4] it was 100%; in [5], 96%; in assay [6], 100%. In addition, the “Percent Control” value in assay [7] is listed as 100%; in assay [8], 100%; in assay [9] it was 100%; in assay [10], 91%.

For the molecule `CC1=C(C(=O)Nc2ccc3[nH]ncc3c2)C(c2ccc(Cl)c(Cl)c2)CC(=O)N1` (centres unmarked) [GSK299115A], the “Percent Control” value in assay [1] was 45%; in assay [2], 67%; in assay [3], 79%; in assay [4] it was 25%; in [5], 74%; in [6] it was 79%. The “Percent Control” value in [7] is 92%; in assay [8], 100%; in [9], 74%; in assay [10] it was 75%.

In the case of `COc1cc(N2CCN(C(C)C)CC2)ccc1Nc1nc(Nc2ccc(F)cc2C(=O)NC[C@@H](O)CO)c2cc[nH]c2n1` [GSK1392956A], the “Percent Control” value in assay [1] was 100%; in assay [2], 100%; in [3], 80%; in assay [4], 80%; in assay [5] it was 100%; in [6], 2.4%. In addition, the “Percent Control” value in [7] worked out at 100%; in [8], 100%; in [9], 93%; in [10] it was 86%.

Turning to `NS(=O)(=O)c1ccc(N/N=C2\C(=O)Nc3ccc(-c4cnco4)cc32)cc1` [GW276655], the “Percent Control” value in assay [1] is 68%; in [2], 57%; in [3] it was 54%; in [4], 100%; in [5], 100%; in assay [6], 79%. The “Percent Control” value in assay [7] came out at 100%; in assay [8] it was 100%; in [9] it was 59%; in assay [10], 60%.

As to `COc1cc(C)c(N(C)C(=O)CN(C)C)cc1Nc1nc(Nc2cccc(F)c2C(N)=O)c2cc[nH]c2n1` [GSK2219385], the “Percent Control” value is 92% in assay [1]; 82% in assay [2]; 100% in assay [3]; 95% in [4]; 100% in assay [5]; 81% in assay [6]. Further, the “Percent Control” value in assay [7], in [8], in assay [9] and in assay [10] was 100% throughout.

Take `COc1ccc2c(-c3ccnc(Nc4cccc(OC(F)(F)F)c4)n3)cnn2n1` [GW810372X]: the “Percent Control” value was 82% in assay [1]; 97% in assay [2]; 75% in assay [3]; 100% in [4]; 100% in assay [5]; 96% in assay [6]. For the same molecule, the “Percent Control” value stood at 95% in assay [7], 100% in [8], 100% in assay [9] and 100% in assay [10].
